Data on 101 molecules can be found in ChEMBL document CHEMBL3988442, “University of Dundee, Small-Polar-MMV Screening Library” (2021).

Out of some 53,000 compounds screened, about 900 (1.7%) showed an effect of 50% or more. This is one part of a sample in which strong results are shown more often than they occur.

In the assay the test system is Mycobacterium tuberculosis. The assay is described as follows: Cornell - Phenotypic assay to identify agents that inhibit growth of Mycobacterium tuberculosis. The settings on record: 10 mM as filed; unlikely as a test dose. Further details: scale not given: direction of the effect not stated beside the values. It is filed as functional.
As for `COCCN(C)C(C(=O)O)c1ccc(Cl)c(F)c1` (stereo unspecified), the “Percent Effect” value is -23.65%.
With `Oc1ccc(N2CCN(Cc3ccc(F)cc3Br)CC2)cc1`, the “Percent Effect” value was determined as 105.2%.
Turning to `O=C(NCc1ccccc1)NCc1nc(-c2ccncc2)n[nH]1`, the “Percent Effect” value is listed as 13.27%.
Turning to `Cl.Cn1cncc1CN1CCc2nc3sccc3c(=O)n2CC1`, the “Percent Effect” value was 43.45%.
As for `Cl.O=C(NCCn1nc(C2CCNC2)c2cccnc21)c1ccccc1` (stereo unspecified), the “Percent Effect” value was -53.35%.
`O=C(CCc1ccco1)N1CCC(Nc2cccnn2)CC1`: the “Percent Effect” value is -37.65%.
To `Cc1ccc(CN2CCN(c3ncccc3C(N)=O)CC2CCO)cc1` (stereo unspecified) belongs 16.45%; to `CCN1CCn2c(C)cnc2C12CCN(C(=O)C(C)C)CC2.O=C(O)C(F)(F)F.O=C(O)C(F)(F)F`, 14.47%; to `COCCOc1ccc(NCc2cccc3cn[nH]c23)cn1`, 0.8667%.
Take `CN(C)CCn1c(=O)oc2ccc(NC(=O)CC(C)(C)C)cc21`: the “Percent Effect” value is 16.94%.
Consider `CCc1ncc2c(n1)CN(Cc1nc(-c3ccco3)oc1C)CC2`, for which the “Percent Effect” value is reported as -14.23%.
For `O=C(c1nnn(-c2ccc(C(F)(F)F)cc2)n1)N1CCC(O)CC1`, the “Percent Effect” value is 42.24%.
Consider `CN(C)c1nc2c(c(N3CCc4ccccc4C3)n1)CCNC2`, for which the “Percent Effect” value is recorded as 60.07%.
In the case of `Cn1cc(C(=O)N2CCO[C@@H]3CN(C4CCC4)C[C@@H]3C2)cn1`, the “Percent Effect” value was 3.925%.
To `Cl.Cl.Clc1cccc(C[C@@H]2NCCC[C@@H]2Nc2cccc(Cl)c2)c1` belongs 108.9%; to `CC(C)NC(=O)N1CCC[C@H]1C(=O)NCCCc1cccc(F)c1`, -6.686%; to `CCCC(=O)N(CCCN1CCOCC1)c1nc2c(F)cccc2s1.Cl`, 7.328%.
As for `Cc1cc(NS(=O)(=O)c2ccc(Cl)s2)ccc1-n1cccc1C(=O)O`, the “Percent Effect” value was 25.94%.
To `Cc1cc(N(C)CCC(O)c2ccccc2)n2nccc2n1` (stereo unspecified) belongs -28.51%.
For `CC1c2ncc(COCC3CC3)n2CCN1C(=O)c1ccn(C)n1` (stereo unspecified), the “Percent Effect” value was 14.69%.
Take `Cc1nc(-c2ccc(CO)cc2)cc(C2CCNCC2)n1.Cl`: the “Percent Effect” value worked out at 12.1%.
For the molecule `CC(=O)c1cccc(NC(=O)Cn2cc(I)cn2)c1`, the “Percent Effect” value came out at 18.59%.
The value for `O=S(=O)(Nc1cnc(N2CCCC2)nc1)c1ccc(OC(F)(F)F)cc1` was 94.98%; that for `Cn1nc(Br)c2c(NCCCS(N)(=O)=O)ncnc21` was 24.15%; that for `CCC(CN1CCCC1)n1cncc1-c1cnn(-c2ccccc2)c1.Cl` (stereo unspecified) was 55.09%.
The value for `CN(Cc1nnc(C2CC2)n1C)C1CCN(Cc2ccon2)C1` (stereo unspecified) was -5.558%; that for `Cc1cccc(CN2CCC3(CCN(c4ncccn4)C3)C2=O)c1` (stereo unspecified) was 5.151%.
For `O=C(Nc1ccccc1OC1CCOC1)c1cc[nH]n1` (stereo unspecified), the “Percent Effect” value came out at -18.84%.
On to `COc1ccc(CNC(=O)CNc2cc3c(cc2Cl)OCCO3)cc1`, for which the “Percent Effect” value is listed as -25.81%.
Take `CNCc1cc(F)ccc1Oc1ccc(Cl)cc1`: the “Percent Effect” value is on record as -16.87%.
With `CCc1cc(N(C)Cc2ccncn2)n2nc(C)c(C)c2n1`, the “Percent Effect” value is 59.71%.
Take `CCOc1ccccc1C(=O)NCCC(O)c1ccoc1` (stereo unspecified): the “Percent Effect” value is 22.79%.
With `N#CCSCCCN1CCN(C(=O)c2cccc(Cl)c2)CC1`, the “Percent Effect” value is recorded as 18.37%.
Turning to `COc1ccc(Cl)cc1CCNC(=O)NCc1noc(C)n1`, the “Percent Effect” value is recorded as 15.04%.
For the molecule `CCN(CC)C(=O)CCc1c(C)nc2cc(O)nn2c1C`, the “Percent Effect” value was 7.759%.
For `CC(C)(O)CN1CCN(C(=O)c2cc3ccccc3c(=O)[nH]2)CC1`, the “Percent Effect” value is on record as 11.41%.
The value for `Cc1cc(-c2cnc(NC3CC3)nc2-c2ccco2)on1` was 47.86%; that for `COc1cccc(C(=O)Oc2cc(=O)n3cccc(C)c3n2)c1` was 35.2%.
The value for `O=C(Nc1nccs1)c1csc(NC2CCCC2)n1` was 105.9%.
To `NC(=O)CN1CCCC(c2cncc(Nc3ncccn3)n2)C1` (stereo unspecified) belongs 28.6%.
`Cc1noc(-c2cnc(NC(C)C)nc2-c2ccco2)c1C`: the “Percent Effect” value is reported as 32.42%.
`CCOCCCn1c(NC(=O)c2cnn(C)c2)nc2ccccc21`: the “Percent Effect” value is 87.33%.
To `COc1cc(CNc2ccc(Cl)cc2)ccc1OCC(=O)O` belongs -3.069%; to `Nc1cccnc1N1CCN(c2ccccc2)CC1`, 11.1%; to `Cc1ccc(NS(=O)(=O)c2cnn(-c3ccccc3)c2)c(C(=O)O)c1`, 55.25%.
Regarding `FC1(F)CCN(Cc2ccncc2)CC12CCN(c1cccnc1)C2.O=C(O)C(F)(F)F.O=C(O)C(F)(F)F.O=C(O)C(F)(F)F` (stereo unspecified), the “Percent Effect” value is on record as 6.416%.
To `CN1CCCC1CCNC(=O)c1ccccc1-n1cc(CN)cn1` (stereo unspecified) belongs 7.916%.
To `O=C(c1cnc(O)cn1)N1C[C@@H]2CC[C@H](C1)N(Cc1ccccc1)C2` belongs 9.482%.
Take `Cc1cnc(-c2nc(O)c3c(n2)CN(C(=O)CC2CCCC2)CC3)cn1`: the “Percent Effect” value is 2.725%.
For the molecule `CCS(=O)(=O)Nc1ccc(C(=O)NCCCN2CCCC2)cc1`, the “Percent Effect” value is on record as -15.51%.
In the case of `COCc1nc2cc(NCc3nc(C)cs3)ccc2o1`, the “Percent Effect” value was 107.4%.
As to `COc1cc(CC2CC(C(N)=O)=NO2)cc2c1OCO2` (stereo unspecified), the “Percent Effect” value is 13.11%.
The value for `CN(Cc1ccncn1)c1nccc(CCC(F)(F)F)n1` was -20.7%.
To `O=C(NCCOc1ccccc1)NCC(O)c1cccs1` (stereo unspecified) belongs 1.907%; to `Cc1cc(C(F)F)nn1C(C)C(=O)NCc1nccn1C` (stereo unspecified), -1.635%; to `CC(C)N(C(=O)Cn1c(-c2ccco2)cc2cccnc21)C(C)C.Cl`, 99.58%.
The value for `CC(=O)c1ccc(-n2c(C)cn(CCC(=O)NC(N)=O)c2=O)cc1` was 30.44%.
For `CC(NC(=O)Nc1nccs1)C(=O)NC1CCCC1` (stereo unspecified), the “Percent Effect” value is given as 13.09%.
For the molecule `COc1ccccc1CCC(=O)N1CCCC(OCc2cccnc2)C1` (stereo unspecified), the “Percent Effect” value is listed as -21.64%.
In the case of `Cn1cccc1CN(C(=O)Cc1cccs1)C1CC1`, the “Percent Effect” value was 91.3%.
On to `CCOc1cccc(CCNC(=O)Cc2ccn[nH]2)n1`, for which the “Percent Effect” value came out at -3.182%.
On to `CC(O)CNc1nc(-c2cccnc2)nc2c1CCC2` (stereo unspecified), for which the “Percent Effect” value is 12.92%.
In the case of `CCc1cc(=O)[nH]c(NC2CCN(S(=O)(=O)c3ccccc3)CC2)n1`, the “Percent Effect” value is recorded as 69.51%.
Regarding `Cc1ccccc1OC1CCN(CC(=O)Nc2c(C)nn(C)c2C)CC1`, the “Percent Effect” value was 59.98%.
Consider `COc1ccc(-n2cc(CNC(=O)c3ccc[nH]3)nn2)cc1`, for which the “Percent Effect” value was 1.2%.
`CCS(=O)(=O)Nc1cnn(Cc2cccc(F)c2)c1`: the “Percent Effect” value is 14.06%.
Take `CN(C)CCNc1cc(-c2ccccc2C(N)=O)c2cc[nH]c2n1`: the “Percent Effect” value was -19.65%.
Consider `CC(C)CN1C(=O)CC(N2CCN(c3ccc(F)cc3)CC2)C1=O` (stereo unspecified), for which the “Percent Effect” value was determined as 12.43%.
`CCC(C)NC(=O)Nc1cccc(OCCCC#N)c1` (stereo unspecified): the “Percent Effect” value is -0.4736%.
To `NC(=O)c1c(-c2ccc(Cl)cc2)csc1NC(=O)CCC(=O)O` belongs -1.119%; to `Cc1cc2c(cc1Cl)C=CC1(CCN(CC(=O)NC3CCCC3)CC1)O2`, 71.56%.
As to `CN1CCC(NC(=O)Nc2ccc(F)c(-n3cccc3)c2)C1=O` (stereo unspecified), the “Percent Effect” value was determined as 84.66%.
As to `CN(C)C[C@@H]1C[C@@H]2CN(C(=O)Cc3cccs3)CC[C@@H]2N1C`, the “Percent Effect” value is -13.85%.
The value for `Cc1cc(O)c(OCC(=O)/N=c2\[nH]c(C)c(C)s2)cn1` was 27.09%.
The value for `O=C1CCCN1c1cccc(N2CCC(NCCc3cscn3)CC2)c1` was 24.64%.
In the case of `CC(C)NC(=O)[C@@H]1CN(C(=O)C2CC2)C[C@]12Cc1ccccc1C(=O)N2`, the “Percent Effect” value came to 41.43%.
For `Cc1noc(C)c1CNCc1nn(-c2ccccc2)c2c1CCC2`, the “Percent Effect” value is recorded as -25.17%.
The value for `O=C(NCCCN1CCOCC1)Nc1cnc2cc(Cl)ccc2c1O` was 32.37%; that for `O=C(CCn1ccc(=O)[nH]c1=O)N1CCC(Oc2ncccc2Cl)CC1` was 20.85%.
For the molecule `C[C@@H]1CN(c2cccnn2)CC[C@@]1(O)C1CCOCC1`, the “Percent Effect” value stood at -7.399%.
With `CCSCc1cccc(NCc2cccnc2)c1`, the “Percent Effect” value is 73.99%.
Turning to `COc1cccc(CN2CCN(c3cccc(C(C)C)n3)CC2)c1F`, the “Percent Effect” value is listed as 57.83%.
As for `Cc1cc(NC(=O)Cc2ccccc2O)cnc1N1CCCCC1`, the “Percent Effect” value came out at 28.35%.
The value for `CN1CCN(C(=O)c2cc(-c3ccco3)cs2)CC1` was 25.84%.
Regarding `CCc1ccccc1-n1nnc(C(=O)O)c1-c1ccccn1`, the “Percent Effect” value stood at 8.629%.
In the case of `CCn1cc2c(n1)C(COC)CN(Cc1ccoc1)C2` (stereo unspecified), the “Percent Effect” value is -14.11%.
For `CCOC(=O)C(C)NC(=O)CCSc1ccc(F)cc1` (stereo unspecified), the “Percent Effect” value was 72.72%.
For `O=C(NCCCN1CCCC1=O)c1ccc(-n2ccc3ccccc32)s1`, the “Percent Effect” value is reported as 19.74%.
On to `Cc1nc(CNC2CCN(Cc3ccccc3)C2)sc1C` (stereo unspecified), for which the “Percent Effect” value is recorded as 5.497%.
Turning to `NCc1n[nH]c(=O)n1-c1cccc(Cl)c1Cl`, the “Percent Effect” value is -49.88%.
To `Oc1ccc(Cl)cc1CNCc1cccc(C(F)(F)F)c1` belongs 70.21%; to `CC(C)CN1Cc2cccc(NC(=O)Cc3ccon3)c2C1`, 8.389%.
With `COCCN1CC(C(=O)Nc2ccc3c(c2)CCC(=O)N3C)CC1=O` (stereo unspecified), the “Percent Effect” value is -14.74%.
The value for `CCOc1ccc(Cl)cc1C1CCCN1.Cl` (stereo unspecified) was -3.998%; that for `O=S(=O)(Cc1ccccc1Cl)N1CCC2(CC1)OCCS2` was 47.83%; that for `CCOCC1CN(C(=O)Cc2ccccn2)Cc2cn(C)nc21` (stereo unspecified) was -4.26%.
In the case of `Cc1cc(NCc2ccc(CO)cc2)n2nc(C)cc2n1`, the “Percent Effect” value is given as -38.88%.
With `O=C1CC(N2CCN(c3ccc(F)cc3)CC2)C(=O)N1Cc1cccs1` (stereo unspecified), the “Percent Effect” value is on record as 42.8%.
For the molecule `NCCc1cccc(CN2CCN(c3ccccc3)C(=O)C2)c1`, the “Percent Effect” value came to -23.11%.
In the case of `N#Cc1nc(COc2ccc3c(c2)OCO3)oc1N1CCCCCC1`, the “Percent Effect” value is given as 35.88%.
To `Nc1ncc(-c2ccc(C(F)(F)F)cc2)c(C2CCCNC2)n1` (stereo unspecified) belongs 50.32%.
